# Measurements as given in PMC11006913.
# Substitutions are numbered along the chain they refer to.
# Assays:
# Experiment in all cases: PBM; 200 nM protein, PBS
# Conditions in all cases: dsDNA, one strand shown
# HOXA2 [1] = biological target: HOXA2 (Homo sapiens, UniProt O43364 129-215, R185T)
# ALX1 [2] = biological target: ALX1 (Homo sapiens, UniProt Q15699 118-204, L144V)
# HOXA2 [3] = biological target: HOXA2 (Homo sapiens, UniProt O43364 129-215, R185K)
# ALX1 [4] = biological target: ALX1 (Homo sapiens, UniProt Q15699 118-204, L144R)
# ALX1 (Homo sapiens, UniProt Q15699 118-204, L144R), sequence (Q15699 118-204 L144R): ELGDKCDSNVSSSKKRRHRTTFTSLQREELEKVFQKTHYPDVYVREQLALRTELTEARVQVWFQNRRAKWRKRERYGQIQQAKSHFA
# HOXA2 [5] = biological target: HOXA2 (Homo sapiens, UniProt O43364 129-215, Y150S)
# HOXA2 (Homo sapiens, UniProt O43364 129-215, Y150S), sequence (O43364 129-215 Y150S): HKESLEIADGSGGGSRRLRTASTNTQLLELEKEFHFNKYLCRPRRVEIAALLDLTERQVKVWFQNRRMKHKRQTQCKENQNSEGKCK
# NKX3-2 [6] = biological target: NKX3-2 (Homo sapiens, UniProt P78367 192-278, P234S)
# NKX3-2 (Homo sapiens, UniProt P78367 192-278, P234S), sequence (P78367 192-278 P234S): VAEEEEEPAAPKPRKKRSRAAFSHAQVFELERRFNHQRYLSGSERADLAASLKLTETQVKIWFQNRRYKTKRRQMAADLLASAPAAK
# ALX1 [7] = biological target: ALX1 (Homo sapiens, UniProt Q15699 118-204)
# ALX1 (Homo sapiens, UniProt Q15699 118-204), sequence (Q15699 118-204): as the sequence (Q15699 118-204 L144R) above, with R27L counted along it
# HOXA2 [8] = biological target: HOXA2 (Homo sapiens, UniProt O43364 129-215)
# HOXA2 (Homo sapiens, UniProt O43364 129-215), sequence (O43364 129-215): as the sequence (O43364 129-215 Y150S) above, with S22Y counted along it
# NKX3-2 [9] = biological target: NKX3-2 (Homo sapiens, UniProt P78367 192-278)
# NKX3-2 (Homo sapiens, UniProt P78367 192-278), sequence (P78367 192-278): as the sequence (P78367 192-278 P234S) above, with S43P counted along it
# SIX6 [10] = biological target: T1, SIX6 (Homo sapiens, UniProt O95475 114-200, T165G)
# T1 sequence: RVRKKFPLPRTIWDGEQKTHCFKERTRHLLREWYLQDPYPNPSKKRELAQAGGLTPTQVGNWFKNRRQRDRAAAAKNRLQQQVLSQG
# SIX6 [11] = biological target: T2, SIX6 (Homo sapiens, UniProt O95475 114-200, T165A)
# T2 sequence: T1 sequence with G52A
# HESX1 = HESX1 (Homo sapiens, UniProt Q9UBX0 95-180)
# HESX1, sequence (Q9UBX0 95-180): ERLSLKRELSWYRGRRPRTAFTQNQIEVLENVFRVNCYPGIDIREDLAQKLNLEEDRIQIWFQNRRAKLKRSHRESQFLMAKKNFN
# ALX3 [12] = biological target: ALX3 (Homo sapiens, UniProt O95076 139-225, N203Q)
# ALX3 (Homo sapiens, UniProt O95076 139-225, N203Q), sequence (O95076 139-225 N203Q): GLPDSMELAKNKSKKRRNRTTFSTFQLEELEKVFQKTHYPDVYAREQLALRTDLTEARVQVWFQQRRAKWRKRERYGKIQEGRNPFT
# ALX3 [13] = biological target: ALX3 (Homo sapiens, UniProt O95076 139-225)
# ALX3 (Homo sapiens, UniProt O95076 139-225), sequence (O95076 139-225): as the sequence (O95076 139-225 N203Q) above, with Q65N counted along it
# ALX3 [14] = biological target: ALX3 (Homo sapiens, UniProt O95076 139-225, L168Q)
# ALX3 (Homo sapiens, UniProt O95076 139-225, L168Q), sequence (O95076 139-225 L168Q): as the sequence (O95076 139-225 N203Q) above, with L30Q, Q65N counted along it
# ALX3 [15] = biological target: ALX3 (Homo sapiens, UniProt O95076 139-225, L168V)
# ALX3 (Homo sapiens, UniProt O95076 139-225, L168V), sequence (O95076 139-225 L168V): as the sequence (O95076 139-225 N203Q) above, with L30V, Q65N counted along it
# ALX3 [16] = biological target: ALX3 (Homo sapiens, UniProt O95076 139-225, N203S)
# ALX3 (Homo sapiens, UniProt O95076 139-225, N203S), sequence (O95076 139-225 N203S): as the sequence (O95076 139-225 N203Q) above, with Q65S counted along it
# NKX2-6 = biological target: T3, NKX2-6 (Homo sapiens, UniProt A6NCS4 118-204, R150C)
# T3 sequence: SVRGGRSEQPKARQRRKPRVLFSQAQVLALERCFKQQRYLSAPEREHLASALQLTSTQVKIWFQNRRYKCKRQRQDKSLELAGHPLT
# MSX2 [17] = biological target: MSX2 (Homo sapiens, UniProt P35548 130-214, R199I)
# MSX2 (Homo sapiens, UniProt P35548 130-214, R199I), sequence (P35548 130-214 R199I): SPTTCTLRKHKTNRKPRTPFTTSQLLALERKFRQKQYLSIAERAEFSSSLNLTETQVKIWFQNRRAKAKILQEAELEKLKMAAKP
# MSX2 [18] = biological target: MSX2 (Homo sapiens, UniProt P35548 130-214)
# MSX2 (Homo sapiens, UniProt P35548 130-214), sequence (P35548 130-214): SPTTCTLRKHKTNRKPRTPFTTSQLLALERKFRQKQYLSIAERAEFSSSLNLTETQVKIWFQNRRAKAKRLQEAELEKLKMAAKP
# MSX2 [19] = biological target: MSX2 (Homo sapiens, UniProt P35548 130-214, F161Y)
# MSX2 (Homo sapiens, UniProt P35548 130-214, F161Y), sequence (P35548 130-214 F161Y): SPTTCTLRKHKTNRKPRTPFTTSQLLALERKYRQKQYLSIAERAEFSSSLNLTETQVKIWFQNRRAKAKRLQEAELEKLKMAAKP
# HOXB9 [20] = biological target: HOXB9 (Homo sapiens, UniProt P17482 171-250)
# HOXB9 (Homo sapiens, UniProt P17482 171-250), sequence (P17482 171-250): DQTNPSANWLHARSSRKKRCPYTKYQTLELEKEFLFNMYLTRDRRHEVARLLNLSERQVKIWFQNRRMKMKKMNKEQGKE
# HOXB9 [21] = biological target: HOXB9 (Homo sapiens, UniProt P17482 171-250, R186Q)
# HOXB9 (Homo sapiens, UniProt P17482 171-250, R186Q), sequence (P17482 171-250 R186Q): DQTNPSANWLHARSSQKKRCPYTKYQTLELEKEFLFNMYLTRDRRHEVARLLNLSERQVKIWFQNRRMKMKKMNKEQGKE
# HOXD13 [22] = biological target: HOXD13 (Homo sapiens, UniProt P35453 263-343, T313R)
# HOXD13 (Homo sapiens, UniProt P35453 263-343, T313R), sequence (P35453 263-343 T313R): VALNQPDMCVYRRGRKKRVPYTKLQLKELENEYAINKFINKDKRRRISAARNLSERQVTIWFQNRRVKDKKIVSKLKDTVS
# HOXD13 [23] = biological target: HOXD13 (Homo sapiens, UniProt P35453 263-343)
# HOXD13 (Homo sapiens, UniProt P35453 263-343), sequence (P35453 263-343): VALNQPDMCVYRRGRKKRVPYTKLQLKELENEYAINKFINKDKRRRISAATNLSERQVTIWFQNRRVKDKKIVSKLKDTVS
# HOXD13 [24] = biological target: HOXD13 (Homo sapiens, UniProt P35453 263-343, T313A)
# HOXD13 (Homo sapiens, UniProt P35453 263-343, T313A), sequence (P35453 263-343 T313A): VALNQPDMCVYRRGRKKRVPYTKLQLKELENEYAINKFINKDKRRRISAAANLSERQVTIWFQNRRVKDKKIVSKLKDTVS
# HOXA2 (Homo sapiens, UniProt O43364 129-215, R185T), sequence (O43364 129-215 R185T): as the sequence (O43364 129-215 Y150S) above, with S22Y, R57T counted along it
# HOXA2 (Homo sapiens, UniProt O43364 129-215, R185K), sequence (O43364 129-215 R185K): as the sequence (O43364 129-215 Y150S) above, with S22Y, R57K counted along it
# ALX1 (Homo sapiens, UniProt Q15699 118-204, L144V), sequence (Q15699 118-204 L144V): as the sequence (Q15699 118-204 L144R) above, with R27V counted along it
sequence,measurement,setting,value
GACCGCCC,binding signal,HOXA2 [1],"7.33 upbm affinity estimate (log intensity, higher = more binding, comparable within an allelic series)"
same,binding signal,ALX1 [2],"6.66 upbm affinity estimate (log intensity, higher = more binding, comparable within an allelic series)"
same,binding signal,HOXA2 [3],"10.1 upbm affinity estimate (log intensity, higher = more binding, comparable within an allelic series)"
same,binding signal,ALX1 [4],"6.49 upbm affinity estimate (log intensity, higher = more binding, comparable within an allelic series)"
same,binding signal,HOXA2 [5],"10.4 upbm affinity estimate (log intensity, higher = more binding, comparable within an allelic series)"
same,binding signal,NKX3-2 [6],"10.5 upbm affinity estimate (log intensity, higher = more binding, comparable within an allelic series)"
same,binding signal,ALX1 [7],"6.57 upbm affinity estimate (log intensity, higher = more binding, comparable within an allelic series)"
same,binding signal,HOXA2 [8],"7.29 upbm affinity estimate (log intensity, higher = more binding, comparable within an allelic series)"
same,binding signal,NKX3-2 [9],"10.5 upbm affinity estimate (log intensity, higher = more binding, comparable within an allelic series)"
AGTGACAC,binding signal,SIX6 [10],"10.6 upbm affinity estimate (log intensity, higher = more binding, comparable within an allelic series)"
same,binding signal,SIX6 [11],"10.5 upbm affinity estimate (log intensity, higher = more binding, comparable within an allelic series)"
GAGAATGA,binding signal,HESX1,"7.23 upbm affinity estimate (log intensity, higher = more binding, comparable within an allelic series)"
CCCCCCCA,binding signal,HOXA2 [1],"7.25 upbm affinity estimate (log intensity, higher = more binding, comparable within an allelic series)"
same,binding signal,ALX3 [12],"7.7 upbm affinity estimate (log intensity, higher = more binding, comparable within an allelic series)"
same,binding signal,HOXA2 [3],"9.99 upbm affinity estimate (log intensity, higher = more binding, comparable within an allelic series)"
same,binding signal,ALX3 [13],"7.68 upbm affinity estimate (log intensity, higher = more binding, comparable within an allelic series)"
same,binding signal,ALX3 [14],"7.68 upbm affinity estimate (log intensity, higher = more binding, comparable within an allelic series)"
same,binding signal,ALX3 [15],"7.64 upbm affinity estimate (log intensity, higher = more binding, comparable within an allelic series)"
same,binding signal,HOXA2 [5],"10.2 upbm affinity estimate (log intensity, higher = more binding, comparable within an allelic series)"
same,binding signal,ALX3 [16],"7.67 upbm affinity estimate (log intensity, higher = more binding, comparable within an allelic series)"
same,binding signal,HOXA2 [8],"7.37 upbm affinity estimate (log intensity, higher = more binding, comparable within an allelic series)"
GCATAAAC,binding signal,HESX1,"7.44 upbm affinity estimate (log intensity, higher = more binding, comparable within an allelic series)"
CTGGCTCC,binding signal,HOXA2 [1],"7.01 upbm affinity estimate (log intensity, higher = more binding, comparable within an allelic series)"
same,binding signal,NKX2-6,"9.34 upbm affinity estimate (log intensity, higher = more binding, comparable within an allelic series)"
same,binding signal,MSX2 [17],"9.47 upbm affinity estimate (log intensity, higher = more binding, comparable within an allelic series)"
same,binding signal,HOXA2 [3],"10.3 upbm affinity estimate (log intensity, higher = more binding, comparable within an allelic series)"
same,binding signal,MSX2 [18],"9.34 upbm affinity estimate (log intensity, higher = more binding, comparable within an allelic series)"
same,binding signal,MSX2 [19],"9.4 upbm affinity estimate (log intensity, higher = more binding, comparable within an allelic series)"
same,binding signal,HOXA2 [5],"10.5 upbm affinity estimate (log intensity, higher = more binding, comparable within an allelic series)"
same,binding signal,HOXA2 [8],"6.91 upbm affinity estimate (log intensity, higher = more binding, comparable within an allelic series)"
ATCAATAG,binding signal,HOXA2 [1],"9.12 upbm affinity estimate (log intensity, higher = more binding, comparable within an allelic series)"
same,binding signal,HOXB9 [20],"10.1 upbm affinity estimate (log intensity, higher = more binding, comparable within an allelic series)"
same,binding signal,HOXB9 [21],"10.1 upbm affinity estimate (log intensity, higher = more binding, comparable within an allelic series)"
same,binding signal,HOXA2 [8],"9.47 upbm affinity estimate (log intensity, higher = more binding, comparable within an allelic series)"
GACACCTA,binding signal,SIX6 [10],"10.6 upbm affinity estimate (log intensity, higher = more binding, comparable within an allelic series)"
same,binding signal,SIX6 [11],"10.5 upbm affinity estimate (log intensity, higher = more binding, comparable within an allelic series)"
AATTTATG,binding signal,HOXA2 [1],"10.1 upbm affinity estimate (log intensity, higher = more binding, comparable within an allelic series)"
same,binding signal,HOXD13 [22],"10.7 upbm affinity estimate (log intensity, higher = more binding, comparable within an allelic series)"
same,binding signal,HOXA2 [3],"11.9 upbm affinity estimate (log intensity, higher = more binding, comparable within an allelic series)"
same,binding signal,HOXD13 [23],"11.6 upbm affinity estimate (log intensity, higher = more binding, comparable within an allelic series)"
same,binding signal,HOXD13 [24],"11.5 upbm affinity estimate (log intensity, higher = more binding, comparable within an allelic series)"
same,binding signal,HOXA2 [5],"10.9 upbm affinity estimate (log intensity, higher = more binding, comparable within an allelic series)"
same,binding signal,HOXA2 [8],"10.1 upbm affinity estimate (log intensity, higher = more binding, comparable within an allelic series)"
CCGCCGCA,binding signal,HOXA2 [1],"7.15 upbm affinity estimate (log intensity, higher = more binding, comparable within an allelic series)"
same,binding signal,MSX2 [17],"9.56 upbm affinity estimate (log intensity, higher = more binding, comparable within an allelic series)"
same,binding signal,HOXA2 [3],"10.1 upbm affinity estimate (log intensity, higher = more binding, comparable within an allelic series)"
same,binding signal,MSX2 [18],"9.59 upbm affinity estimate (log intensity, higher = more binding, comparable within an allelic series)"
same,binding signal,MSX2 [19],"9.59 upbm affinity estimate (log intensity, higher = more binding, comparable within an allelic series)"
same,binding signal,HOXA2 [5],"10.4 upbm affinity estimate (log intensity, higher = more binding, comparable within an allelic series)"
same,binding signal,HOXA2 [8],"7.05 upbm affinity estimate (log intensity, higher = more binding, comparable within an allelic series)"
AAGTGTCA,binding signal,SIX6 [10],"10.5 upbm affinity estimate (log intensity, higher = more binding, comparable within an allelic series)"
same,binding signal,SIX6 [11],"10.5 upbm affinity estimate (log intensity, higher = more binding, comparable within an allelic series)"
same,binding signal,MSX2 [18],"10.6 upbm affinity estimate (log intensity, higher = more binding, comparable within an allelic series)"
same,binding signal,MSX2 [19],"10.5 upbm affinity estimate (log intensity, higher = more binding, comparable within an allelic series)"
ACGATCAA,binding signal,HESX1,"7.32 upbm affinity estimate (log intensity, higher = more binding, comparable within an allelic series)"
GGTGACAC,binding signal,SIX6 [10],"10.4 upbm affinity estimate (log intensity, higher = more binding, comparable within an allelic series)"
same,binding signal,SIX6 [11],"10.4 upbm affinity estimate (log intensity, higher = more binding, comparable within an allelic series)"
ATTTACGC,binding signal,HESX1,"7.63 upbm affinity estimate (log intensity, higher = more binding, comparable within an allelic series)"
ATAACTGC,binding signal,HESX1,"7.57 upbm affinity estimate (log intensity, higher = more binding, comparable within an allelic series)"
AGGTGTCG,binding signal,SIX6 [10],"10.5 upbm affinity estimate (log intensity, higher = more binding, comparable within an allelic series)"
same,binding signal,SIX6 [11],"10.4 upbm affinity estimate (log intensity, higher = more binding, comparable within an allelic series)"
GACACCTC,binding signal,SIX6 [10],"10.4 upbm affinity estimate (log intensity, higher = more binding, comparable within an allelic series)"
GCTAATCA,binding signal,HOXA2 [1],"12.5 upbm affinity estimate (log intensity, higher = more binding, comparable within an allelic series)"
same,binding signal,MSX2 [17],"11 upbm affinity estimate (log intensity, higher = more binding, comparable within an allelic series)"
CCGACACC,binding signal,SIX6 [10],"10.4 upbm affinity estimate (log intensity, higher = more binding, comparable within an allelic series)"
same,binding signal,SIX6 [11],"10.3 upbm affinity estimate (log intensity, higher = more binding, comparable within an allelic series)"
GGTGATTA,binding signal,HOXA2 [1],"12.6 upbm affinity estimate (log intensity, higher = more binding, comparable within an allelic series)"
same,binding signal,HOXA2 [3],"13.1 upbm affinity estimate (log intensity, higher = more binding, comparable within an allelic series)"
GGTGTAAC,binding signal,SIX6 [10],"10.4 upbm affinity estimate (log intensity, higher = more binding, comparable within an allelic series)"
same,binding signal,SIX6 [11],"10.4 upbm affinity estimate (log intensity, higher = more binding, comparable within an allelic series)"
GGTTATGA,binding signal,HESX1,"7.26 upbm affinity estimate (log intensity, higher = more binding, comparable within an allelic series)"
